Results on 14 molecules are retold here after PMC12136788.

Numbering of substitutions follows the chain as printed. The full ranking holds about 24,000 sequences; the median of “enrichment r” is about 0.99, and the highest 2% start at about 3.7. This is one part of a sample in which the highest values are shown more often than they occur.

The chains are these.
T1: UNK ZnF1-3 (human, UniProt Q9C0B0 31-174)
T1 sequence: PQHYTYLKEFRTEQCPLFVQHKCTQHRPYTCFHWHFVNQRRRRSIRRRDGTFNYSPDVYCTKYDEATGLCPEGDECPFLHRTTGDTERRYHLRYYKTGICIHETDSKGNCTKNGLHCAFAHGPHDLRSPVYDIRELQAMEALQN

B1: chr6:83878822:83878823:+_ENSMUSG00000030016_ENSMUST00000032088|mus_hu|FALSE|FALSE (ssRNA)
RNA: GGGAGUUCUACAGUCCGACGAUCCUCCUCGAGGAUUAAACCUGGGUCUCGACAUGGCUAUUUUCAAGAAAGCCUGAUUUAAUAAAGUAUAAGGUGGUGUUGAACCAUGUGAGGCAACGGCAUUCAGCUGCUGAAGCGCCAACUCAACAGAGGAUUGAGCAUCA
B2: chr12:67691335:67691336:+_ENSG00000111530_ENST00000540319|hu_mus|motif|central (ssRNA)
RNA: GGGAGUUCUACAGUCCGACGAUCCAUGGAGUCAUUUUUGGACAACUCUGACAACAGAUGUUCAAUAAGGUCUACAAAAACGGUAUUUCCGCAGCUCAUAACUAGGUGGCCAAGAGCAAUAAUUGUUCUUUUCCUCACUGCAAGCAACAGAGGAUUGAGCAUCA
B3: chr15:75216061:75216062:-_ENSG00000178741_ENST00000564811|perfect_dup|motif|central (ssRNA)
RNA: GGGAGUUCUACAGUCCGACGAUCUUUGUCAAGGCCCAGUUCCUCCGGAGUGGAGAUUCCCAGUUCAUUUAAAGUUGGUCGGAGUUCCUGGAUGACAUAGGGGUAGAUUUCCUUAUGAGGUCCUGCUUUGUCCUUAACAACCUCCAACAGAGGAUUGAGCAUCA
B4: chr4:6323411:6323412:-_ENSMUSG00000028245_ENSMUST00000029910|mus_hu|FALSE|FALSE (ssRNA)
RNA: GGGAGUUCUACAGUCCGACGAUCAGAAAAAUAUUUUUAAUGUAGAAAAGAUGAAUAGCUGUAAUGAAAUACAAACCGUUCCUAUACACAGUAAACUUACUAAGAACUGCUAAUCCUUCUCCAGGUUCUUAGAAUCUGGGUACACAACAGAGGAUUGAGCAUCA
B5: chr16:94690093:94690094:+_ENSMUSG00000040785_ENSMUST00000117648|mus_mus|FALSE|FALSE (ssRNA)
RNA: GGGAGUUCUACAGUCCGACGAUCUGGGACUCCUGUGAGCAGACAGCAUCUUCCCAGGGUAAAAAAAAAAAAUAGCCAAUACUAAUUUAAAAAGUAUUUUAUAAUUGAUUACCAAAAUGUAGAUUAAUUGAAUCAUAAGCACUUCAACAGAGGAUUGAGCAUCA
B6: chrX:98838459:98838460:+_ENSMUSG00000034160_ENSMUST00000044475|mus_mus|FALSE|FALSE (ssRNA)
RNA: GGGAGUUCUACAGUCCGACGAUCUCCCAAAUUCGAAUAGGCUUCUGCUAGAAGGGGAUUCUGUUUAAUUGCCAAGGUGCUAAAAUGAGCAGAUCUGUCCAGCCUUCGACACUGGAAGUGUAUAGAUGAAAGUAAUAAAAGAACCAACAGAGGAUUGAGCAUCA
B7: chr12:42180722:42180723:-_ENSMUSG00000036295_ENSMUST00000043884|mus_hu|mus_mus_mus_hu_True|58_108 (ssRNA)
RNA: GGGAGUUCUACAGUCCGACGAUCCUGUAGGAGCAGAAUCUGUGUGUUAGCUGGCAAUCUGGCUGGGAAAGUUAAAAGCCCUAAAUCAUUACAAUCCACUGUAGAUGCUUCCAUAUAAAUGGAUCUGGGUGUAAACCAAGGCCUCAACAGAGGAUUGAGCAUCA
B8: chr12:16048344:16048345:+_ENSG00000023734_ENST00000419869|hu_hu|hu_hu_hu_mus_True|18_78 (ssRNA)
RNA: GGGAGUUCUACAGUCCGACGAUCAGAUCGUCCAUAAGUAAUAACCAAAAUCUCUCCCUCAGGAAUAUACUCCAUGCUGCUAACAGACAUAUUAAAAUUCAGAGAUUUCACUUCUGUCAUAGUAGCAUGAUCCCAGAGCCGAACCAACAGAGGAUUGAGCAUCA
B9: chr7:125984895:125984896:+_ENSMUSG00000030982_ENSMUST00000106553|mus_mus|motif|central (ssRNA)
RNA: GGGAGUUCUACAGUCCGACGAUCGUAGAAGGCAAGAGCUUAAAACCAAUCUGUAUAAAAGUAAAAAUAACAAAAACUUCGGAAUUCCAGGAAGAGUUAAUGGCAGCCAAGCAGAUCUUCCAGGAUGUGGCACUGGGACUCCCGCAACAGAGGAUUGAGCAUCA
B10: chr12:16048344:16048345:+_ENSG00000023734_ENST00000419869|hu_hu|hu_hu_hu_mus_True|8_18 (ssRNA)
RNA: B8 RNA with C57U, G135A
B11: 109710003_109710123_2987_3pUTR_ENSMUSG00000031924_ENSMUST00000034400|mouse|control|control (ssRNA)
RNA: GGGAGUUCUACAGUCCGACGAUCUUCUGCCUCCCAAGUGCUGGGAUUAAAGAUUUAAAAAAAAAAAAGCAUCCUUUUUAUAUAAUAUAAAAUGACAUUACAUUAUCAGUAGUUCAAAAGAAGCCCUGGGUAUUGACGGAUUUCCAACAGAGGAUUGAGCAUCA
B12: chr16:94690093:94690094:+_ENSMUSG00000040785_ENSMUST00000117648|mus_mus|motif|central (ssRNA)
RNA: B5 RNA with U82G, A83G
B13: 74654529_74654649_2250_CDS_ENSG00000113161_ENST00000287936|human|control|control (ssRNA)
RNA: GGGAGUUCUACAGUCCGACGAUCUCUGACAACCUUGGCUGGAAUGACAGCUUCACAAACAACAGAUUUUCCUCUUCCCUCUAUCCAAUUUAUAGCAGCAGGUUUCUUGUCAGUACAAUAGUUACCACUAACGGCUAGAAUCUGCAACAGAGGAUUGAGCAUCA
B14: chr22:19452774:19452775:-_ENSG00000070010_ENST00000399523|hu_hu|hu_hu_hu_mus_False|18_88 (ssRNA)
RNA: GGGAGUUCUACAGUCCGACGAUCCUUCUCAUUGUAGUUGAUAGCAAUCACAUCCCCAGUCGUCAGACAGGCGAAGUUUCUCAAUGCAUUUUCUAAUACCGCUUUAGGGUUGGUAAUGUCCAGGAAGUCUGGGCUCUGAGGCUGCAACAGAGGAUUGAGCAUCA

The experiment deals with T1, UNK ZnF1-3. As to the kind of experiment: nsRBNS (natural sequence RNA bind-n-seq); RBNS binding buffer (assumed for nsRBNS): 25 mM Tris pH 7.5, 150 mM KCl, 3 mM MgCl2, 0.01% Triton X-100, 500 ug/ml BSA, 20 U/ml SUPERase-In, 4 C; UNK is unkempt and MSI1 is Musashi-1; names of the RNAs are library labels; protein concentration not given here; high values mean tight binding.
As to B1, the binding signal turned out to be 1.46 enrichment R.

As to B2, the binding signal worked out at 0.704 enrichment R.

Take B3: the binding signal stood at 0.656 enrichment R.

Consider B4, for which the binding signal stood at 1.02 enrichment R.

B5: the binding signal is 7.05 enrichment R.

Turning to B6, the binding signal worked out at 1.64 enrichment R.

Regarding B7, the binding signal stood at 1.07 enrichment R.

In the case of B8, the binding signal is 0.91 enrichment R.

Consider B9, for which the binding signal is 3.93 enrichment R.

The molecule B10 returned a binding signal of 0.71 enrichment R.

The molecule B11 gave a binding signal of 2.62 enrichment R.

With B12, the binding signal is 4.87 enrichment R.

For B13, the binding signal was found to be 1.16 enrichment R.

The molecule B14 came in with a binding signal of 0.83 enrichment R.
